Bioassay records: PubChem, National Center for Advancing Translational Sciences (NCATS)
BAZ2B inh – BAZ2B (human) inhibition; Q9UIF8; AlphaScreen BAZ2B-H3K14Ac peptide displacement; Potency, µM (series often up to 114 µM), for the others: at the top dose activity change, negative = inhibition, hits mostly inhibitors; actives 4.4% (n = 360,000); AID 504333; also: % is scaled to controls: 0 for no effect and ±100 for the full control effect; nearly all actives have a fitted effect of over 60% in size
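Multi-concentration screen (max 110 uM) measuring displacement of acetylated histone H3 peptide from BAZ2B by AlphaScreen, using 50 nM protein, 50 nM peptide and 10 ug/mL streptavidin donor plus Ni-chelate acceptor beads.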
12-LOX inh – ALOX12 (human) lipoxygenase inhibition; actives 1.1% (n = 580,000); AID 1671190; P18054; purified 12hLO, xylenol orange hydroperoxide absorbance; Potency, µM (doses to about 108 µM), for the others: top-dose activity change, negative = inhibition, usual class: inhibitors; also: % is scaled to controls: 0 for no effect and ±100 for the full control effect
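Purified human 12hLO (150 nM final) in 25 mM Hepes, 0.01% Triton X-100, pH 7.0 was preincubated 15 min at room temperature with compound. Then 40 uM arachidonic acid was added, 30 min. Hydroperoxide was read by Fe-XO absorbance ratio 573/405 nm.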
Sfp inh – Sfp phosphopantetheinyl transferase inhibition; Potency, µM, without a hit: largest response in the series, negative = inhibition, most hits filed as inhibitors; AID 1490; Biochemical Sfp PPTase activity, qHTS; actives 3.5% (n = 310,000); Q9F4F7;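 also: the enzyme is Sfp with the accession as filed and its product quenches rhodamine fluorescence; 0% = enzyme reaction without inhibitor and -100% = no enzyme wells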
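Reaction rates are the 30-min fluorescence difference (ex 525, em 598 nm) in wells containing 15 nM Sfp, 5 uM rhodamine-CoA and 12.5 uM BHQ-2-YbbR at pH 7.6 with 10 mM MgCl2.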
G9a inh – G9a (human) methyltransferase inhibition; G9a H3K9 monomethylation, AlphaScreen, 2 h; Potency, µM (series often up to 102 µM), inactives show at the highest dose activity, negative = inhibition, actives largely listed as inhibitors; actives 8.8% (n = 350,000); AID 504332; also: % is scaled to controls: 0 for no effect and ±100 for the full control effect; nearly all actives have a fitted effect of over 75% in size
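Using a bead-based AlphaScreen, monomethylated H3K9 product from 2 h room-temperature reactions (G9a 20 nM, peptide 500 nM, SAM 20 uM) was detected with 0.5 ug/mL rabbit anti-H3K9me1 antibody.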
JMJD2A Tudor – JMJD2A Tudor domain (human) inhibition; AlphaScreen JMJD2A-Tudor / H3K4me3 peptide binding; actives 4.4% (n = 390,000); Potency, µM (series often up to 114 µM), for inactives: at the top dose activity change, negative = inhibition, actives largely listed as inhibitors; also: % is scaled to controls: 0 for no effect and ±100 for the full control effect; nearly all actives have a fitted effect of over 50% in size
Target sequence (O75164 whole entry, looked up, the tested form may be a part): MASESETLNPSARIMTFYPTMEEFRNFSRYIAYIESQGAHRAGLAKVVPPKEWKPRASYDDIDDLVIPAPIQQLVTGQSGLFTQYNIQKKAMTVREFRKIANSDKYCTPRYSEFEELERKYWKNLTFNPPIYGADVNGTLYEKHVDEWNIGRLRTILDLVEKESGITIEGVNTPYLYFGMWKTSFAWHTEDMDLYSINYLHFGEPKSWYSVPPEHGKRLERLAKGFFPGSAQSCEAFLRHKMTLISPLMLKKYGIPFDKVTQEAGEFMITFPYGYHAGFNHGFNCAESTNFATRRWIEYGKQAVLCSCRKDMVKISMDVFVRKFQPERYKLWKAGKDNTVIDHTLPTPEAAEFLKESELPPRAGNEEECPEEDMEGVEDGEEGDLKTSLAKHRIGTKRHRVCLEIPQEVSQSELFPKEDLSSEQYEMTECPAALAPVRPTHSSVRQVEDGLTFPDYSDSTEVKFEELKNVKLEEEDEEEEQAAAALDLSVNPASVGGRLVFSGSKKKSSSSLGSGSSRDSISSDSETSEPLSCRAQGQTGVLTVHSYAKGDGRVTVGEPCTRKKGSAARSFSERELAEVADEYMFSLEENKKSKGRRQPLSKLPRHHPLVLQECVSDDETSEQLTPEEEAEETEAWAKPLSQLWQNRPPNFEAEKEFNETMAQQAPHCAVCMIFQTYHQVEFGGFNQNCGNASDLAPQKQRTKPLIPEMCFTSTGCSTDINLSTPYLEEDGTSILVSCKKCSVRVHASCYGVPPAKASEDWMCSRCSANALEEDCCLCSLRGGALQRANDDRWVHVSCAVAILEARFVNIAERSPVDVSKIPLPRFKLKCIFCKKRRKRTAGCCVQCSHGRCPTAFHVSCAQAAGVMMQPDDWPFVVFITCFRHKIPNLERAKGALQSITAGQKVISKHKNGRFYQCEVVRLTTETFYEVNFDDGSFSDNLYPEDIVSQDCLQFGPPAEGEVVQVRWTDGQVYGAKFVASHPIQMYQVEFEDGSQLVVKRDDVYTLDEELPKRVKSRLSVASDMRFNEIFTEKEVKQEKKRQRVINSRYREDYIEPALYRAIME
HP1b chromo inh – blocks HP1-beta chromodomain binding to methylated histone tails; AID 540317; actives 0.56% (n = 390,000); AlphaScreen HP1-beta / biotin-H3K9me3 peptide binding; P83916; Potency, µM (series often up to 114 µM), without a hit: at the highest dose activity change, negative = inhibition, hits mostly inhibitors; also: nearly all actives have a fitted effect of over 70% in size
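Compound inhibition of the preformed complex between 50 nM HP1-beta and 50 nM biotinylated H3K9me3 peptide was read by AlphaScreen. Buffer was PBS pH 7.4 with 0.01% Tween-20. Incubations ran 30 min at room temperature, with 10 ug/mL donor/acceptor beads.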
The depositor's hits bear a star; i = inactive; ? = inconclusive; nt = no result given; ! = a repeat was not active; [ ] = dose if it differs, or a comment. An excerpt weighted towards active compounds, which were near 8.7% of everything screened. Calls follow the shape of the dose curve; as a rule, active = well fitted curve in the direction sought with a large enough effect; inconclusive = small, poorly fitted or top-dose-only effect, or another doubt; inactive = no such curve, though single readings can be large; an effect the other way counts as inactive or inconclusive. Potency is read from the fitted curve at half-maximal effect.

SMILES	BAZ2B inh	12-LOX inh	Sfp inh	G9a inh	JMJD2A Tudor	HP1b chromo inh
Cc1cc(O)ccc1NC(=S)NC(=O)c1cncc(Br)c1	5%	-5%	56µM*	?	-9%	8%
Cc1cccc(C)c1NC(=O)CN1C(=O)NC2(CCOCC2)C1=O	nt	21%	nt	nt	nt	nt
O=C(Cc1cccs1)Nc1nc(-c2ccccc2)cs1	-2%	-5%	3%	-7%	-1%	32%
COc1ccc(S(=O)(=O)Nc2ccccc2OC)cc1C	-3%	9%	3%	-6%[59 µM]	4%	16%
COC(=O)c1scc(-c2ccc(C)cc2)c1S(=O)(=O)N1CCN(c2ccc(OC)cc2)CC1	?	?	nt	11µM*	?	?
Cc1ccc(N/N=C/C=C/c2ccccc2[N+](=O)[O-])c(C)c1	nt	16µM*	nt	nt	nt	nt
O=C1Cc2c(-c3ccc4c(c3)OCO4)n[nH]c2CN1CC1CCOCC1	nt	12%[176 µM]	nt	nt	nt	nt
CCCN1CCN(C(=O)c2ccccc2-c2nc3ccccc3s2)CC1	-31%	1%	10%	40µM*	-24%	23%
Cc1ccc(-c2nnc(Nc3cccc(Br)c3)c3ccccc23)cc1S(=O)(=O)N1CCN(C)CC1	?	5%	nt	-51%[59 µM]	?	3%
C=CCOc1cccc(NC(=O)c2ccco2)c1	nt	-14%	nt	nt	nt	nt
COCCN1CCCCCC(O)c2cc(C(=O)NCCCN3CCCC3=O)ccc21 (configuration not stated)	nt	5%	nt	nt	nt	nt
O=C1CC(c2ccc(F)cc2)c2cc(Br)c3ccccc3c2N1 (configuration not stated)	nt	-19%	nt	nt	nt	nt
O=C([C@@H]1C[C@H](Oc2cccnc2)CN1C(=O)c1ccncc1)N1CCCC1	nt	45%	nt	nt	nt	nt
CCCCNC(=S)Nc1ccc(C)cc1	nt	-17%	nt	nt	nt	nt
O=C(c1ccncc1)N1CCN(C2CCCCC2)CC1	50µM*	?	-4%	16µM*	1.1µM*	?
NCCCOc1cccc2ccccc12	nt	-3%	nt	nt	nt	nt
COc1ccc(/C(O)=C/C(=O)C(=O)Nc2c(C)n(C)n(-c3ccccc3)c2=O)cc1	?	-24%	3%	?	22µM*	9%
O=C(O)c1nnsc1-c1csnn1	nt	?	nt	nt	-17%	9%
Cc1nn(-c2ccccc2)c(C)c1CN(C)S(=O)(=O)c1ccc(Cl)c(Cl)c1	nt	-1%	nt	nt	nt	nt
Cn1c(CCN2CCOCC2)nc2cc(NC(=O)c3ccccc3Cl)ccc21	nt	33%	nt	nt	nt	nt
C[C@@H](c1ccccc1)N1C(=O)[C@@H]2CN(C(=O)c3cccnc3)CCN2C1=O	nt	12%[176 µM]	nt	nt	nt	nt
Cc1ccc(NC(=O)CSc2nc(-c3ccco3)ccc2C#N)cc1C	nt	-26%	nt	nt	nt	nt
CC(=O)Nc1cccc(-c2nc3cc(C)cc(C)c3o2)c1	nt	-3%	nt	nt	nt	nt
CC(CNC(=O)Cn1nc(C(N)=O)c2ccccc2c1=O)(c1ccccc1)c1ccccc1	nt	32µM*	nt	nt	nt	nt
Cc1ccc(OCCCCN(C)Cc2ccccc2)c(Br)c1	-37%	?	-2%	11µM*	?	?
SMILES	BAZ2B inh	12-LOX inh	Sfp inh	G9a inh	JMJD2A Tudor	HP1b chromo inh
CCS(=O)(=O)N1CC2(CN(Cc3ccc4c(c3)OCO4)[C@@H](CO)c3[nH]c4cc(OC)ccc4c32)C1	nt	14µM*	nt	nt	nt	nt
Oc1nc(Nc2cccc(Cl)c2)sc1/C=C1\C=Nc2ccccc21	-38%	-20%	-2%	?	?	-17%
CCn1c(SCC(=O)c2cc(C)n(C)c2C)nnc1-c1ccccc1	-33%	?	13%	?	-14%	-5%
Cc1ccc(NC(=O)Cn2cccc2)cc1C	?	7%	9%	?	-24%	10%
Cc1ccc(C(=O)/C=C/c2ccc(-c3ccc(C)cc3)o2)cc1	-34%	?	8.9µM*	?	79µM*	-25%
Cc1onc(-c2ccccc2Cl)c1C(=O)Nc1ccc(-n2nncc2-c2ccco2)cc1	?	nt	-2%	40µM*	?	-6%
CC1(C)C2CCC(C2)C1(C)NC(=O)CNC1CCCCC1 (configuration not stated)	50µM*	0%	-7%	13µM*	-34%[11.4 µM]	-26%
CC(/C=C/c1ccccc1)=N/NC(=O)c1cc([N+](=O)[O-])cc([N+](=O)[O-])c1	-26%	2%	?	19%[59 µM]	-17%	21%
O=C(COC(=O)CCc1c[nH]c(=O)[nH]1)Nc1cccc(Cl)c1	0%	-16%	-11%	40µM*	-11%	37%
Cc1ccccc1NC(=O)CN1C(=S)NC(C)(C)CC1C (configuration not stated)	4%	?	-3%	18µM*	-3%	-9%
COc1cc(/C=C(\C#N)C(=O)c2c[nH]c3ccccc23)cc(OC)c1O	nt	-28%	-26%	11µM*	50µM*	?
CCOC(=O)c1cc(-c2ccc(OC)cc2)nc2c1c(C)nn2CCC(N)=S	-23%	40µM*	8%	-49%	-30%	?
Cc1ccc(-n2c(-c3ccc(Cl)cc3)n[nH]c2=S)c(C)c1	11%[0.457 µM]	?	-8%	5.6µM*	?	17%
COc1cc(/C=C/c2cc[n+](C)cc2)ccc1OCC(=O)Nc1ccc(Cl)c(Cl)c1	?	50µM*	-58%	?	-13%	15%
COc1cccc(/C=C2/SC(=S)N(CC(=O)NNC(=O)c3ccccc3OC)C2=O)c1	-14%	-14%	-19%	-2%[59 µM]	0%	31%
O=C(c1c(F)cccc1F)N1CCC2(CC1)N=C(c1ccc(Cl)cc1)NO2	nt	2%	nt	nt	nt	nt
Cc1ccccc1C1=C/C(=C(\SS/C(C(=O)c2ccc(OCC(=O)O)c(Cl)c2Cl)=C2\C=C(c3ccccc3C)SS2)C(=O)c2ccc(OCC(=O)O)c(Cl)c2Cl)SS1	nt	5.6µM*	nt	nt	28µM*	20µM*
CCNc1nc(NCC)nc(N/N=C/c2ccc(OC)cc2)n1	-9%	343%	-2%	-12%[12.7 µM]	-19%	33%
Cc1cccc2nc(C(=O)N3CCN(c4cccc(Cl)c4)CC3)cn12	nt	-12%	nt	nt	nt	nt
Cc1cc(Br)cn2c(Cc3ccsc3)c(C(C)(C)C)nc12	nt	35µM*	nt	nt	nt	nt
S=c1nc[nH]c2nc[nH]c12	35µM*	?	40µM*!	?	4µM*	-7%
Cc1ccc(-c2cc(C(=O)NN=C3CCCC3)c3ccccc3n2)s1	nt	1%	nt	nt	nt	nt
O=C(NCCCNC(=O)C1CCCCC1)C1CCCCC1	nt	3%	nt	nt	nt	nt
Cc1cc(C)c(C)c(S(=O)(=O)N2CCC(C(=O)N3CCN(c4ccc(F)cc4)CC3)CC2)c1C	nt	3%	nt	nt	-21%	6%[57 µM]
Cn1ccc2cc(-c3csc(N4CCC(C(N)=O)CC4)n3)ccc21	50µM*	-11%	nt	-25%[12.7 µM]	-7%	50%
Cc1nc(Nc2ccc(S(N)(=O)=O)cc2)sc1-c1ccccc1	?	?	-2%	32µM*	?	-19%
C=CCOc1ccc(/C=C/C(=O)c2ccc(C#N)cc2)cc1	nt	-2%	nt	nt	nt	nt
